# Source: PubChem BioAssay (National Center for Advancing Translational Sciences (NCATS))
# This is one part of a sample in which hits are shown more often than they occur.
# TDP1 cell noCPT = qHTS for Inhibitors of human tyrosyl-DNA phosphodiesterase 1 (TDP1): qHTS in cells in absence of CPT. DT40 Tdp1-/- hTDP1 cells, no CPT, ATP luminescence, 48 h. Potency, µM (highest dose often 46.2 µM), most hits filed as inhibitors. actives 15% (n = 420,000); note: nearly all actives have a fitted effect of over 55% in size
#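 Growth kinetics read by CellTiter-Glo luminescence after ≥48 hr at 37 °C. Cells: DT40 Tdp1-/- stably carrying human TDP1, 400 per well, compound exposure in the absence of CPT (DMSO vehicle).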
# 12-LOX inh = Primary qHTS assay for inhibitors of human arachidonate 12S-lipoxygenase (ALOX12): Round 2; purified 12hLO, xylenol orange hydroperoxide absorbance; Potency, µM (top dose mostly 108 µM), actives largely listed as inhibitors; actives 1.1% (n = 580,000); AID 1671190, 2021
# Target sequence (P18054 whole entry, looked up): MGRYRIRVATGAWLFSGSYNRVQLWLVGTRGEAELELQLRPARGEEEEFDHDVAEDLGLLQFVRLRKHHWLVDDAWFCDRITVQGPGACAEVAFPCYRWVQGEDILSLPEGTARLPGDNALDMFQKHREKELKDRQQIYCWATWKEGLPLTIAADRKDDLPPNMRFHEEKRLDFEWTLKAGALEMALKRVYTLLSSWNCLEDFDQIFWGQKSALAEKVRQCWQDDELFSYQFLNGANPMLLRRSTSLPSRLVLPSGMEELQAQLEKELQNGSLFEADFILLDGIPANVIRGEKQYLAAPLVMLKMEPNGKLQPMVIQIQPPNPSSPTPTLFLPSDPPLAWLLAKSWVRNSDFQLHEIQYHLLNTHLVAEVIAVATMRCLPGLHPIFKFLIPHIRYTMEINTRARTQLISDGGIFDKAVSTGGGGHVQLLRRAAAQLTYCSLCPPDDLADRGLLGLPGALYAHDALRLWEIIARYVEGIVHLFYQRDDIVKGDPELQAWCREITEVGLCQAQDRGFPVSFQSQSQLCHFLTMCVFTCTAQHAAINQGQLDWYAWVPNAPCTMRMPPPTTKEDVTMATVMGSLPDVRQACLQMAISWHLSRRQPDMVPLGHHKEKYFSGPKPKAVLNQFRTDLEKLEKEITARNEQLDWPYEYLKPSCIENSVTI
#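 Purified human 12hLO (150 nM final) in 25 mM Hepes, 0.01% Triton X-100, pH 7.0 was preincubated 15 min at room temperature with compound. Then 40 uM arachidonic acid was added, 30 min. Hydroperoxide was read by Fe-XO absorbance ratio 573/405 nm.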
# HT1080 IDH1KD tx = qHTS for induction of synthetic lethality in tumor cells producing 2HG: qHTS for the HT-1080-IDH1KD cell line; HT-1080 IDH1 knockdown viability, ATP luminescence, 48 h; Potency, µM (highest dose often 46.1 µM), most hits filed as cytotoxic; actives 2% (n = 360,000)
#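 HT-1080-IDH1KD cells (IDH1 knocked down), 750/well in RPMI with 5% FBS, treated with compound 48 h at 37 degrees C. Viability by CellTiter-Glo luminescence, normalised to DMSO and no-cell wells; concentration-response curves classed.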
# HT1080NT lethal = qHTS for induction of synthetic lethality in tumor cells producing 2HG: qHTS for the HT-1080-NT fibrosarcoma cell line; HT-1080-NT fibrosarcoma viability, CellTiter-Glo ATP luminescence, 48 h; Potency, µM (top dose mostly 46.1 µM), usual class: cytotoxic; actives 1.6% (n = 360,000); AID 686970, 2013;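 note: NT is the 2HG producing partner of a matched IDH1 knockdown line; nearly all actives have a fitted effect of over 55% in size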
#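 Luminescent CellTiter-Glo readout after 48 hours of compound exposure at 37 degrees C defined viability of HT-1080-NT cells. Activity was normalized to DMSO wells and cell-free media wells; concentration-response curves were fitted and assigned curve classes.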
# IL1B secr inh = qHTS for Inhibitors of Inflammasome Signaling: IL-1-beta AlphaLISA Primary Screen; THP-1 LPS/ATP IL-1B secretion, AlphaLISA, 16 h; active compounds read low; activity change, % at 57.5 µM; actives 4.7% (n = 360,000); AID 743279, 2014; in the data active = activity change below about -50%; inconclusive = mostly about -30% to -49%
#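 Secreted IL-1B measured by AlphaLISA bead assay after 16 h compound exposure of THP-1 cells; compounds (final up to 57.5 uM) added 1 h before LPS (250 ng/mL) and ATP (1.25 mM) stimulation; lower signal means less secretion.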
# TDP1 cell CPT = qHTS for Inhibitors of human tyrosyl-DNA phosphodiesterase 1 (TDP1): qHTS in cells in presence of CPT; chicken DT40 Tdp1-/-;hTDP1 cells + 20 nM CPT, ATP luminescence, 48 h; actives 12% (n = 420,000); Potency, µM (highest dose often 46.2 µM), usual class: inhibitors; note: nearly all actives have a fitted effect of over 55% in size
#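 Chicken DT40 Tdp1-/- cells complemented with human TDP1, 400 cells/well, exposed to compounds plus 20 nM camptothecin for at least 48 h at 37 C; viability read as ATP content by CellTiter-Glo luminescence.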
# A number is an active result; i = inactive; ? = inconclusive; nt = no result given; [ ] = another dose, or the depositor's remark. Unless noted, calls come from the whole dose curve; as a rule, active = well fitted curve in the direction sought with a large enough effect; inconclusive = small, poorly fitted or top-dose-only effect, or another doubt; inactive = no such curve, though single readings can be large; an effect the other way counts as inactive or inconclusive.
SMILES,TDP1 cell noCPT,12-LOX inh,HT1080 IDH1KD tx,HT1080NT lethal,IL1B secr inh,TDP1 cell CPT
COc1cc(CN2CCC(Cc3ccccc3)CC2)c([N+](=O)[O-])cc1OC,?,?,i,i,i,21µM
Cc1nc(NCCCc2csc(N)n2)cc(C2CC(O)C2)n1 (stereo not drawn),nt,i,nt,nt,nt,nt
CC(C)(C)c1ccc(C2CC(=O)c3cnc(NCc4ccccc4)nc3C2)cc1 (stereo not drawn),nt,i,nt,nt,nt,nt
CCOC(=O)c1cc(NC(=O)c2cccc(-c3cc4ccccc4oc3=O)c2)ccc1N1CCOCC1,nt,8.91µM,nt,nt,nt,nt
Cc1ccc(CNC(=S)Nc2ccc3c(c2)c(=O)n(C)n3Cc2cccc(C(F)(F)F)c2)cc1,15µM,18µM,?,?,i,26µM
CCN(CC)C(=O)c1ccc(NS(=O)(=O)c2cccs2)cc1,nt,i,nt,nt,nt,nt
CCCC(=NCCc1c(C)[nH]c2ccccc12)C1=C(O)CC(c2ccccc2)CC1=O (stereo not drawn),1.3µM,?,4.6µM,?,i,0.58µM
C=C(C)C1CCC(C)=C1CC/C(C)=N/NC(N)=O (stereo not drawn),nt,i,nt,nt,nt,nt
COc1ccc(N2CCN(C(=O)c3cc(S(=O)(=O)N4CCCCCC4)ccc3OC)CC2)cc1,16µM,i,i,i,i,?
O=C(NN=C1CCCCC1)c1ccncc1,nt,i,nt,nt,nt,nt
CN(C(=O)c1ccc2c(=O)n3c(nc2c1)CCCCC3)c1cccc(Cl)c1,23µM,i,i,i,i,23µM
COc1ccc(S(=O)(=O)C(C#N)c2nc3ccccc3nc2N2CCCC(C)C2)cc1 (stereo not drawn),i,?,i,i,i,i
O=C(Nc1ccccc1-c1nc2ccccc2s1)C1=COCCO1,?,i,?,i,i,?
Cc1cc2nc(C(C)(C)C)c(Cc3ccsc3)n2c(C)c1Br,?,?,?,29µM,i,?
O=C(Nc1ccc(N2CCOCC2)cc1)c1cc2c(s1)CCCC2,?,?,?,i,-79,?
Cc1nc2ccccc2c2oc(C(=O)NCc3ccccn3)cc12,?,i,i,i,i,?
COCCn1ncc(N2CCCC(CC(=O)O)C2)cc1=O (stereo not drawn),nt,i,nt,nt,nt,nt
CC(=O)N1CCN(C(=O)CSCC(=O)O)C[C@H]1C(=O)N[C@H]1CCCNC1=O,nt,i,nt,nt,nt,nt
CCOC(=O)CC1(Cc2ccccc2)Oc2ccccc2O1,nt,i,nt,nt,nt,nt
COC(=O)[C@H](C)NC(=O)Nc1cc(-c2n[nH]c(=O)c3ccccc23)ccc1C,nt,i,nt,nt,nt,nt
Cc1ccc2c(C(=O)N3CCOCC3)cnn2c1,nt,i,nt,nt,nt,nt
COc1ccc(C(=O)N2CCC(c3noc(-c4cnccn4)n3)C2)cc1OC (stereo not drawn),nt,i,nt,nt,nt,nt
CC(C)CCn1c(N2CCCC2)nc2c1c(=O)n(C)c(=O)n2C,20.6µM,i,i,i,i,?
O=C1CS(=O)C2(CCN(S(=O)(=O)c3ccccc3)CC2)N1CC1CC1 (stereo not drawn),nt,i,nt,nt,nt,nt
CCOc1ccc(S(=O)(=O)c2c(C(=O)c3ccc(CC)cc3)cnc3ccc(C)cc23)cc1,23.1µM,i,nt,nt,nt,?
SMILES,TDP1 cell noCPT,12-LOX inh,HT1080 IDH1KD tx,HT1080NT lethal,IL1B secr inh,TDP1 cell CPT
COc1ccc(-c2nc(CN3CCC(C(=O)NCCCN4CCN(c5ccccc5F)CC4)CC3)c(C)o2)cc1OC,1.2µM,i,nt,nt,nt,?
O=C(NC1CCN(Cc2ccccc2)CC1)C1CCN(S(=O)(=O)c2ccc(Cl)cc2)CC1,16µM,?,i,i,i,?
Cc1cc(S(=O)(=O)N2CCC3(CC2)OCCN3S(=O)(=O)c2cccs2)ccc1F,i,nt,i,i,i,i
O=C(O)c1cc(-c2ccc(/C=C3\NC(=O)N(c4ccccc4)C3=O)o2)ccc1Cl,4.1µM,?,i,i,i,?
O=C(Nc1c(C(=O)Nc2cccc(F)c2)oc2ccccc12)c1cc2ccccc2o1,15µM,i,nt,nt,nt,18µM
O=C(CCSc1nc2cc(Cl)ccc2s1)Nc1ccccc1,nt,i,nt,nt,nt,nt
Cc1cccc2nc(-c3cccc(NS(=O)(=O)c4ccccc4)c3)cn12,23.1µM,i,nt,nt,nt,?
CC1(C(=O)NCc2cccnc2)CN(Cc2ccccc2)Cc2ccc(N3CCOCC3)nc21 (stereo not drawn),nt,i,nt,nt,nt,nt
CCOc1ccccc1CNC(=O)C1CCN(c2nnc(C)c3c(C)n(-c4ccc(C)cc4)nc23)CC1,13µM,i,13µM,?,-96,5.8µM
C#CCNC(=O)C[C@@H]1C[C@@]2(C(=O)OCC)CCC=C2N(CCC2=CCCCC2)C1=O,?,i,i,i,i,?
CN(c1nc2ccccc2nc1Cl)S(=O)(=O)c1ccccc1,23.1µM,i,i,i,i,?
CCOCC1(C)COc2ccc(C(=O)Nc3cccc(OC)c3)cc2N1 (stereo not drawn),nt,i,nt,nt,nt,nt
CCOC(=O)C1=CC[C@@H](c2ccccc2)N(S(=O)(=O)c2ccc(C)cc2)[C@H]1C,23.1µM,i,?,i,i,?
Clc1ccc2c(ccc[n+]2CCc2ccccc2)c1,?,nt,nt,nt,nt,i
Cc1[nH][nH]c(=O)c1C(c1ccc(-c2ccc(Cl)c(Cl)c2)o1)c1c(C)[nH][nH]c1=O,2.59µM,?,i,i,i,3.26µM
C/C(=N\Nc1cc(C)nc(-c2ccccc2O)n1)c1ccccc1,?,i,?,?,-68,?
C=CCN1C(=O)C(CC(C)C)NC1=S (stereo not drawn),i,nt,nt,nt,nt,i
Cc1ccc2nc(N(CCCN(C)C)C(=O)c3cc(-c4cccs4)nc4ccccc34)sc2c1,?,i,?,?,?,16µM
CC[n+]1ccc(C[n+]2ccccc2)c2ccccc21,i,?,i,i,i,i
CCN1CCN(Cc2cccc(Oc3ccc(Cl)cc3)c2)CC1,16.4µM,i,?,?,i,?
CCC1CCCCN1C(=O)COC(=O)c1cccc2c(=O)c(C)c(-c3ccccc3)oc12 (stereo not drawn),nt,i,nt,nt,nt,nt
O=C(CSc1ccncc1)Nc1ccc(S(=O)(=O)Nc2nccs2)cc1,i,i,i,i,i,i
Cc1nc2ccc(Cl)cc2cc1C(=O)OCC(=O)NCC1CCCO1 (stereo not drawn),nt,i,nt,nt,nt,nt
CCOCC(=O)Nc1c(C(=O)Nc2ccc3c(c2)OCCO3)oc2ccccc12,8.2µM,i,?,?,i,?
O=C(NCCc1ccccc1)c1cc(S(=O)(=O)N2CCOCC2)ccc1F,i,i,i,i,i,i
